# In PubChem BioAssay (EPA / NIEHS):
# Several values for one entry are separate records, joined by “and”; a condition that tells them apart may be missing. Identical values can stand only once. Activity calls are given as the source filed them. How the source made its calls: active means hit-call score of the fitted dose curve at least 0.9, where 1 is the maximum; inactive means score below 0.9.
# Read-out: Interferon-gamma inducible Protein 10 (IP10), CXCL10 (gene 3627)
# Experiment: BSK_hDFCGF_IP10: BioMAP Diversity Plus: hDFCGF Assay for Interferon-gamma inducible Protein 10 (IP10) Biomarker Activity (AID 2283053)
# Conditions: primary human foreskin fibroblasts; actives raise or lower the signal
# Procedure: BSK_hDFCGF is a cell-based, multiplexed-readout assay that uses foreskin fibroblast, a human skin primary cell, with measurements taken at 24 hours after chemical dosing in a 96-well plate.BSK_hDFCGF_IP10 is an assay component measured in the BSK_hDFCGF assay. It measures IP-10 antibody related to regulation of gene expression using ELISA technology.Data from the assay component BSK_hDFCGF_IP10 was analyzed into 1 assay endpoint. This assay endpoint, BSK_hDFCGF_IP10, was analyzed with bidirectional fitting relative to DMSO as the negative control and baseline of activity. Using a type of binding reporter, gain or loss-of-signal activity can be used to understand changes in the signaling as they relate to the gene CXCL10. Furthermore, this assay endpoint can be referred to as a primary readout, because this assay has produced multiple assay endpoints where this one serves a signaling function. To generalize the intended target to other relatable targets, this assay endpoint is annotated to the cytokine intended target family, where the subfamily is chemotactic factor.
# The levels of cell surface (or secreted, indicated by the prefix "s") biomarker endpoints were measured by ELISA. Overt cytotoxicity to cells in confluent adherent cultures (all systems other than the BT system) was assessed by measuring total protein levels using sulforhodamine B (SRB) staining in parallel cultures at the time of biomarker measurements, indicated as SRB endpoints. For proliferation assays for adherent cell types, individual cell types are cultured at sub-confluence and relative cell numbers quantified by SRB staining at time points optimized for each system (48 h: 3C and CASM3C systems; 72 h: BT and HDF3CGF systems; 96 h: SAg system). SRB was performed by staining cells with 0.1% SRB after fixation with 10% TCA and reading wells at 560 nm.Viability and proliferation of PBMC (T cells) was quantified by Alamar Blue reduction for the SAg and BT systems. For PBMC viability (referred to as PBMC Cytotoxicity within the assay endpoint names), cells were plated (75,000/well in a 96-well plate) and then chemical samples added for 1 h before addition of activators, SEB and TSST-1 (20 ng/mL final concentration each). Cells were incubated for 90 h. Then, Alamar Blue (20 uL/well) (Invitrogen, Cat DAL1100) was added for 6 h, and the plates were read with a fluorescence microplate reader at 546/580 nm (excitation/emission). For PBMC proliferation, cells were plated and activated as above but incubated for only 16 h prior to addition of Alamar Blue. Plates were read after 6 h.
Compound,outcome,AC50
O=C1CCCCCCCCCCCN1,inactive,
CCCC(C)C(=O)OCC (stereo not given),inactive,
CC/C=C\C/C=C\C/C=C\CCCCCCCC(=O)OC,,10.7 µM (active)
C=CCCCCCCCCC=O,inactive,
CC=C(C)C(C)=O,inactive,
CCCCCCCCC(CO)CCCCCC (stereo not given),inactive,
CCOC(=O)C1=NOC(c2ccccc2)(c2ccccc2)C1,inactive,
CC(CCC(=O)O)(c1ccc(O)cc1)c1ccc(O)cc1,inactive,
CCOC(=O)C1=NN(c2ccc(Cl)cc2Cl)C(C)(C(=O)OCC)C1 (stereo not given),inactive,
c1ccc2c(c1)[nH]c1ccccc12,inactive,
CCCCCCC=O,inactive,
CCOC(=O)/C=C\C(=O)OCC,inactive,
Oc1ccc(/C=C/c2cc(O)cc(O)c2)cc1,inactive,
COc1ccc(C(=O)/C(Br)=C\C(=O)O)cc1,,33.1 µM (active) and 32.6 µM (active)
CCN1CN(CC)CN(CC)C1,inactive,
CC1(C)CC(O)CC(C)(C)N1[O],inactive,
C=CC(=O)NC(C)(C)C,inactive,
Cc1ccc([N+](=O)[O-])cc1N,inactive,
Clc1cc(Cl)c(Cl)c(Cl)c1Cl,inactive,
O=C(O)C(F)(F)C(F)(F)C(F)(F)C(F)(F)C(=O)O,inactive,

Compound,outcome,AC50
CCCCC1C(=O)N(c2ccccc2)N(c2ccccc2)C1=O,inactive,
C=C(C)C(=O)OCCCCCCCCCCCC,inactive,
CCCCCCCCCCCC(C)=O,inactive,
CCC1(C)C(=O)N(Cl)C(=O)N1Cl (stereo not given),inactive,
O=C(Oc1ccccc1)c1ccccc1C(=O)Oc1ccccc1,inactive,
CC(C)c1cccc(C(C)C)c1N,inactive,
CC(Cl)COP(=O)(OCC(C)Cl)OCC(C)Cl (stereo not given),inactive,
C[N+](C)(C)CCCNS(=O)(=O)C(F)(F)C(F)(F)C(F)(F)C(F)(F)C(F)(F)C(F)(F)C(F)(F)C(F)(F)F,,48.5 µM (active) and 48.9 µM (active)
Oc1c(Cl)cc(Cl)c(Cl)c1Cl,,31.1 µM (active)
O=C1CCCCCCCCCCC1,inactive,
COc1ccc(C(=O)c2ccccc2)c(O)c1,inactive,
c1ccc2sc(SSN3CCOCC3)nc2c1,inactive,
CC(C)C(=O)OCCc1ccccc1,inactive,
Fc1ccc(Br)cc1,inactive,
CC(C)[N+](C)(CCOC(=O)C1c2ccccc2Oc2ccccc21)C(C)C,inactive,
CC=C(C)C=CC=C(C)C,inactive,
COC(OC)(C(=O)c1ccccc1)c1ccccc1,inactive,
Cc1c(O)cccc1O,inactive,
CCCCCCOC(=O)CCCCC(=O)OCCCCCC,inactive,
CCCCCCCO,inactive,
